Source: PubChem BioAssay AID1159580 (chemical genetic matrix, 2015)
Among all 5,500 compounds or so, about 2,000 (36%) were called active. Roughly 18% stayed inconclusive and do not appear here. Rule as the data show it: active = normalized growth mostly below about 0.91 (no sharp cut-off); inconclusive = no clear call, values can overlap the other calls; inactive = mostly above about 0.92. The list shows a part of the results.

Experiment: chemical genetic growth profiling, strain panel (AID 1159580);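 also: tested at 20 µM; growth read once vehicle control cultures reached saturation at 30 °C; 1 = growth at the plate median or of vehicle wells; lower values mean less growth of the strain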
Settings: S. cerevisiae deletion strains, growth OD

Measured: normalized growth

NNCc1ccccc1
inactive: locus YAL021C, strain ccr4, active compounds read low 0.993 | locus YAL026C, strain drs2, active compounds read low 0.986 | locus YAL030W, strain snc1, active compounds read low 0.979 | locus YBL061C, strain skt5, active compounds read low 0.983 | locus YBR009C, strain hhf1, active compounds read low 1 | locus YBR023C, strain chs3, active compounds read low 0.982 | locus YBR171W, strain sec66, active compounds read low 0.97 | locus YBR231C, strain swc5, active compounds read low 1.01 | locus YBR279W, strain paf1, active compounds read low 0.982 | locus YCL011C, strain gbp2, active compounds read low 0.99 | locus YCL016C, strain dcc1, active compounds read low 0.982 | locus YCL069W, strain vba3, active compounds read low 0.993 | locus YCR088W, strain abp1, active compounds read low 0.974 | locus YDL005C, strain med2, active compounds read low 0.992 | locus YDL040C, strain nat1, active compounds read low 0.971 | locus YDR001C, strain nth1, active compounds read low 0.989 | locus YDR069C, strain doa4, active compounds read low 0.976 | locus YDR137W, strain rgp1, active compounds read low 0.96 | locus YDR159W, strain sac3, active compounds read low 0.983 | locus YDR195W, strain ref2 1.02 | locus YDR297W, strain sur2, active compounds read low 0.989 | locus YDR334W, strain swr1, active compounds read low 0.99 | locus YDR335W, strain msn5, active compounds read low 1 | locus YDR392W, strain spt3, active compounds read low 1 | locus YEL003W, strain gim4, active compounds read low 0.996 | locus YEL037C, strain rad23, active compounds read low 0.991 | locus YEL061C, strain CIN8 (second series), active compounds read low 0.978 | locus YER015W, strain faa2, active compounds read low 0.999 | locus YER016W, strain bim1, active compounds read low 0.998 | locus YER111C, strain swi4, active compounds read low 0.988 | locus YER155C, strain BEM2 (second series), active compounds read low 0.989 | locus YFR010W, strain ubp6, active compounds read low 0.989 | locus YGL167C, strain pmr1, active compounds read low 0.989 | locus YGL173C, strain kem1, active compounds read low 0.961 | locus YGL227W, strain vid30, active compounds read low 0.994 | locus YGL240W, strain doc1, active compounds read low 0.98 | locus YGL253W, strain hxk2, active compounds read low 0.993 | locus YHR013C, strain ard1, active compounds read low 1.03 | locus YHR027C, strain rpn1, active compounds read low 0.997 | locus YHR142W, strain chs7, active compounds read low 0.985 | locus YJL092W, strain hpr5, active compounds read low 0.993 | locus YJL095W, strain BCK1 (second series), active compounds read low 0.986 | locus YJL115W, strain asf1, active compounds read low 0.987 | locus YJL129C, strain trk1, active compounds read low 0.978 | locus YJL154C, strain vps35, active compounds read low 0.986 | locus YJL164C, strain tpk1, active compounds read low 0.98 | locus YJL166W, strain qcr8, active compounds read low 0.997 | locus YJL187C, strain SWE1, active compounds read low 0.987 | locus YKL160W, strain elf1, active compounds read low 0.988 | locus YKR026C, strain gcn3, active compounds read low 0.974 | locus YKR091W, strain srl3, active compounds read low 0.985 | locus YLL001W, strain dnm1, active compounds read low 0.983 | locus YLL026W, active compounds read low 1 | locus YLL041C, strain sdh2, active compounds read low 0.992 | locus YLR027C, strain aat2, active compounds read low 0.991 | locus YLR221C, strain rsa3, active compounds read low 0.978 | locus YLR258W, strain gsy2, active compounds read low 0.987 | locus YLR262C, strain YPT6 (second series), active compounds read low 0.906 | locus YLR320W, strain mms22, active compounds read low 0.993 | locus YLR342W, strain FKS1, active compounds read low 0.981 | locus YLR357W, strain rsc2, active compounds read low 0.967 | locus YLR370C, strain arc18, active compounds read low 0.983 | locus YLR384C, strain iki3, active compounds read low 0.992 | locus YML120C, strain ndi1, active compounds read low 0.979 | locus YMR058W, strain fet3, active compounds read low 0.996 | locus YMR125W, strain sto1, active compounds read low 0.986 | locus YMR129W, active compounds read low 0.99 | locus YMR205C, strain PFK2, active compounds read low 0.976 | locus YMR231W, strain pep5, active compounds read low 0.994 | locus YNL071W, strain lat1, active compounds read low 1.01 | locus YNL209W, strain ssb2, active compounds read low 0.989 | locus YNL248C, strain rpa49, active compounds read low 0.993 | locus YNL322C, strain KRE1 (second series), active compounds read low 0.992 | locus YNR049C, strain mso1, active compounds read low 0.99 | locus YOR001W, strain rrp6, active compounds read low 0.994 | locus YOR070C, strain gyp1, active compounds read low 0.989 | locus YOR080W, strain dia2, active compounds read low 0.983 | locus YOR083W, strain WHI5, active compounds read low 0.987 | locus YOR106W, strain vam3, active compounds read low 0.963 | locus YOR265W, strain rbl2, active compounds read low 1 | locus YOR270C, strain vph1, active compounds read low 0.979 | locus YOR290C, strain snf2, active compounds read low 0.987 | locus YPL051W, strain arl3, active compounds read low 0.969 | locus YPL078C, strain atp4, active compounds read low 0.997 | locus YPL106C, strain sse1, active compounds read low 0.963 | locus YPL240C, strain hsp82, active compounds read low 1
